Data reported in ChEMBL document CHEMBL3988442, “University of Dundee, Small-Polar-MMV Screening Library” (2021).
Where “and” joins values, the source holds several entries; their conditions need not be identical. Identical values can stand only once.

What follows are compounds tested against T1, Arginase-2, mitochondrial (Homo sapiens) (UniProt P78540) (assay: in vitro enzyme assay to detect the production of urea directly proportional to the activity of Arginase II). Conditions: 33.3 µM.
T1 sequence (whole entry): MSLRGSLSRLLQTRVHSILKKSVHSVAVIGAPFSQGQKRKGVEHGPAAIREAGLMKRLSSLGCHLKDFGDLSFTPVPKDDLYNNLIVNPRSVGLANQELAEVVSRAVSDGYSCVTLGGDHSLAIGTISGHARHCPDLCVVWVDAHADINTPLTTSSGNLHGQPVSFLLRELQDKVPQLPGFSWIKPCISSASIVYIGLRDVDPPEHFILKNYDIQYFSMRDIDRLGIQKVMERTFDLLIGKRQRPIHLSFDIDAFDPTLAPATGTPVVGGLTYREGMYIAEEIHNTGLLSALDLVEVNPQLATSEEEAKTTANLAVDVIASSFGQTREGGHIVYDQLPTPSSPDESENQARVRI
Type: functional
Design: scale not given: in the data most compounds retested in dose-response had high values
In the case of `Cn1cc(CC2CCN(C(=O)NCc3cn4ccsc4n3)C2)cn1` (stereo not given), the Percent Effect is reported as -18.9%. In the case of `COc1cc(C(=O)N(CCC#N)Cc2ccccn2)cc(OC)c1C`, the Percent Effect is reported as -1.04%. `CN(Cc1cccnc1)C1CC2(CCN(c3ccccn3)CC2)C1` showed a Percent Effect of -1.17%. Compound `Cc1cc(NC(=O)N2CCN(c3nc(C)c(C)s3)CC2)no1` has a Percent Effect of 0.833%. `CN(C)CCCNC(=O)c1cc(Br)c2c(c1)OCCO2` was tested, and the Percent Effect was 18.2%. With `O=C(Cn1nc2c(cc1=O)CCCC2)N[C@@H](C(=O)O)c1ccccc1` the Percent Effect was 0.176%. In the case of `Cc1cnn(CC2CN(c3cnc4ccccc4n3)CCO2)c1` (stereo not given), the Percent Effect is reported as -4.56%. `CNC(=O)[C@H]1C[C@@H]2CN(C(=O)c3cscn3)C[C@@H]2N1S(C)(=O)=O` was tested, and the Percent Effect was -27.1%. With `Cn1cc(CN2C[C@@H]3COC[C@]3(C(=O)NCc3ccccn3)C2)cn1` the Percent Effect was -54.3%. Work on `CCn1c(Nc2ccccc2OC)nc2c(C)nn(C)c2c1=O` yielded a Percent Effect of -4.4%. `Cc1ccc(CNCc2nnc3n2CC(C(F)(F)F)CC3)cc1` (stereo not given) was tested, and the Percent Effect was -3.23%. For `O=c1[nH]c2c(c(=O)n1C1CCCCC1)CCC2Nc1ccccc1` (stereo not given), the Percent Effect was 1.58%. Compound `Cc1ccc(C)c(C(NC(=O)C2CC2)c2cccnc2)c1` (stereo not given) has a Percent Effect of -1.94%. `Cc1cc(N2CCN(CC(=O)N(C)C)CC2)nc(-c2ccncc2)n1` was tested, and the Percent Effect was -11.8%. In the case of `c1cc(OCc2ccc3c(c2)OCCO3)ccc1CNC1CC1`, the Percent Effect is reported as -5.92%. With `CN(Cc1ccccn1)C1CC2(CCN(Cc3cccnc3)CC2)C1` the Percent Effect was 0.233%. Work on `Cc1ccc(CNC(=O)N(Cc2ccccc2F)C2CC2)cn1` yielded a Percent Effect of -2.6%. Compound `O=C(NC1CCC1)[C@@H]1CCO[C@@H]2CCN(CCc3ccccc3)C[C@H]21` has a Percent Effect of 14.6%. For `c1ccc2sc(N3CCOC(Cn4cccn4)C3)nc2c1` (stereo not given), the Percent Effect was -6.41%. `Cc1nn(CCO)c(C)c1CNC1CCC(C)(C)c2ccccc21` (stereo not given) showed a Percent Effect of 9.38%. With `CSCC(=O)N1CCCC1c1noc(C2CC2)n1` (stereo not given) the Percent Effect was 29.2%. Compound `Cc1cc(S(=O)(=O)Nc2cccc(-n3cccc3)c2)sc1C(=O)O` has a Percent Effect of -0.248%. With `CNC(=O)[C@@H]1C[C@H]2CN(C(=O)c3ccco3)C[C@H]2N1C` the Percent Effect was -21%. In the case of `O=C(Cc1ccccn1)N1CCC2(CC1)CC(Oc1ccccn1)CO2` (stereo not given), the Percent Effect is reported as -5.36%. `CN(C)C(=O)[C@@H]1CCO[C@@H]2CCN(Cc3ccccc3)C[C@@H]21` showed a Percent Effect of 2.92%. With `NC(=O)c1nc(COc2ccc3c(c2)OCO3)no1` the Percent Effect was -7.22%. `CNC(=O)c1cnc(/C=C/c2ccc(OC)c(O)c2)s1` gave a Percent Effect of 2.08%. `Cc1ccc([C@@H]2CN(S(=O)(=O)C(C)C)C[C@H]2N(C)C)cc1` showed a Percent Effect of 4.22%. `Cc1cc(C(=O)N2CCC3(CCCN(CC4CC4)C3=O)C2)c(C)n1C` (stereo not given) showed a Percent Effect of -4.39%. `CCCN1CCC(NC(=O)c2ccc(F)cc2I)CC1` showed a Percent Effect of 24.3%. For `COCCC(=O)N1CCC2(COCc3c(C)nc(NCC4CC4)nc32)C1` (stereo not given), the Percent Effect was -3.03%. `CN(Cc1ccco1)[C@@H]1CN(Cc2ccco2)[C@@H]2CCCO[C@H]12` showed a Percent Effect of 3.03%. Compound `CC(C)c1n[nH]c(C(=O)Nc2ccncc2)c1Br` has a Percent Effect of 4.18%. With `COc1ccc(-c2nc(CN3CC(n4nc(C)cc4C)C3)no2)cc1` the Percent Effect was 17.9%. `CCC(C(=O)NCc1ccncc1)N(c1cccc(C)c1)S(C)(=O)=O` (stereo not given) was tested, and the Percent Effect was 9.38%. `Cc1cc(C)n(C2CN(Cc3noc(-c4ccccc4)n3)C2)n1` was tested, and the Percent Effect was -5.52%. With `CC(O)CNCc1ccc(OCc2ccc3c(c2)OCCO3)cc1` (stereo not given) the Percent Effect was -2.37%. `Cc1cc(CNC(=O)N2CCN(c3ccccc3)CC2)no1` showed a Percent Effect of 4.17%. `O=c1[nH]c2c(c(=O)n1C1CCCCC1)CCC2NCCc1ccccc1` (stereo not given) was tested, and the Percent Effect was -3.35%. Compound `O=C(c1ccc(C2CCCO2)s1)N1Cc2ccccc2C1` (stereo not given) has a Percent Effect of -2.86%.

What follows are compounds tested against T2, Proteasome subunit beta (Trypanosoma cruzi) (UniProt O96673) (assay: Trypanosoma cruzi proteasome chymotrypsin-like activity (TcProtChymo) assay.). Conditions: 9.37 µM.
T2 sequence (whole entry): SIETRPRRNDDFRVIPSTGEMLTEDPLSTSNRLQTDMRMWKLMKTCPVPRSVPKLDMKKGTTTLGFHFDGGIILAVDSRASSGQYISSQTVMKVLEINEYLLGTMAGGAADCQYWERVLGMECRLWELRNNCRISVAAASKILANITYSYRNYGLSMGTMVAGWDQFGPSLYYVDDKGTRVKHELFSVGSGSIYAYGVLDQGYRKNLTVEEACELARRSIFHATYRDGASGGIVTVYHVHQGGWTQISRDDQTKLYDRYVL
Type: functional
Design: scale not given: in the data most compounds retested in dose-response had high values
`Cn1cc(CC2CCN(C(=O)NCc3cn4ccsc4n3)C2)cn1` (stereo not given) was tested, and the Percent Effect was 12.2%. `COc1cc(C(=O)N(CCC#N)Cc2ccccn2)cc(OC)c1C` showed a Percent Effect of 0.523%. Work on `CN(Cc1cccnc1)C1CC2(CCN(c3ccccn3)CC2)C1` yielded a Percent Effect of 3.26%. `Cc1cc(NC(=O)N2CCN(c3nc(C)c(C)s3)CC2)no1` gave a Percent Effect of 12.8%. For `CN(C)CCCNC(=O)c1cc(Br)c2c(c1)OCCO2`, the Percent Effect was 6.28%. `O=C(Cn1nc2c(cc1=O)CCCC2)N[C@@H](C(=O)O)c1ccccc1` was tested, and the Percent Effect was 12.2%. With `Cc1cnn(CC2CN(c3cnc4ccccc4n3)CCO2)c1` (stereo not given) the Percent Effect was 38.1% and 39.2% and 44.7%. `CNC(=O)[C@H]1C[C@@H]2CN(C(=O)c3cscn3)C[C@@H]2N1S(C)(=O)=O` was tested, and the Percent Effect was 5.64%. `Cn1cc(CN2C[C@@H]3COC[C@]3(C(=O)NCc3ccccn3)C2)cn1` showed a Percent Effect of 4.62%. `CCn1c(Nc2ccccc2OC)nc2c(C)nn(C)c2c1=O` gave a Percent Effect of 16.3%. Work on `Cc1ccc(CNCc2nnc3n2CC(C(F)(F)F)CC3)cc1` (stereo not given) yielded a Percent Effect of 8.5%. `O=c1[nH]c2c(c(=O)n1C1CCCCC1)CCC2Nc1ccccc1` (stereo not given) showed a Percent Effect of 9.8%. `Cc1ccc(C)c(C(NC(=O)C2CC2)c2cccnc2)c1` (stereo not given) was tested, and the Percent Effect was 32.4% and 20.1% and 20.4%. For `Cc1cc(N2CCN(CC(=O)N(C)C)CC2)nc(-c2ccncc2)n1`, the Percent Effect was 35.2% and 34.4% and 30.2%. For `c1cc(OCc2ccc3c(c2)OCCO3)ccc1CNC1CC1`, the Percent Effect was 91.2% and 90% and 88.4%. Work on `CN(Cc1ccccn1)C1CC2(CCN(Cc3cccnc3)CC2)C1` yielded a Percent Effect of 9.6%. `Cc1ccc(CNC(=O)N(Cc2ccccc2F)C2CC2)cn1` was tested, and the Percent Effect was 7.85%. `O=C(NC1CCC1)[C@@H]1CCO[C@@H]2CCN(CCc3ccccc3)C[C@H]21` gave a Percent Effect of 22.7%. With `c1ccc2sc(N3CCOC(Cn4cccn4)C3)nc2c1` (stereo not given) the Percent Effect was 38.1% and 31.4% and 25.9%. `Cc1nn(CCO)c(C)c1CNC1CCC(C)(C)c2ccccc21` (stereo not given) showed a Percent Effect of 9.42%. Work on `CSCC(=O)N1CCCC1c1noc(C2CC2)n1` (stereo not given) yielded a Percent Effect of -1.92%. In the case of `Cc1cc(S(=O)(=O)Nc2cccc(-n3cccc3)c2)sc1C(=O)O`, the Percent Effect is reported as 36.5% and 37.6% and 37.3%. `CNC(=O)[C@@H]1C[C@H]2CN(C(=O)c3ccco3)C[C@H]2N1C` was tested, and the Percent Effect was 3.76%. For `O=C(Cc1ccccn1)N1CCC2(CC1)CC(Oc1ccccn1)CO2` (stereo not given), the Percent Effect was 12.2%. For `CN(C)C(=O)[C@@H]1CCO[C@@H]2CCN(Cc3ccccc3)C[C@@H]21`, the Percent Effect was 20.5%. `NC(=O)c1nc(COc2ccc3c(c2)OCO3)no1` was tested, and the Percent Effect was 45% and 40.2% and 44%. In the case of `CNC(=O)c1cnc(/C=C/c2ccc(OC)c(O)c2)s1`, the Percent Effect is reported as 31.5% and 31.2% and 35.7%. `Cc1ccc([C@@H]2CN(S(=O)(=O)C(C)C)C[C@H]2N(C)C)cc1` was tested, and the Percent Effect was -0.258%. For `Cc1cc(C(=O)N2CCC3(CCCN(CC4CC4)C3=O)C2)c(C)n1C` (stereo not given), the Percent Effect was 49.3% and 56.6% and 47.8%. Work on `CCCN1CCC(NC(=O)c2ccc(F)cc2I)CC1` yielded a Percent Effect of 12.5%. For `COCCC(=O)N1CCC2(COCc3c(C)nc(NCC4CC4)nc32)C1` (stereo not given), the Percent Effect was 15.4%. `CN(Cc1ccco1)[C@@H]1CN(Cc2ccco2)[C@@H]2CCCO[C@H]12` gave a Percent Effect of 13.5%. With `CC(C)c1n[nH]c(C(=O)Nc2ccncc2)c1Br` the Percent Effect was 97% and 96.6% and 95.9%. In the case of `COc1ccc(-c2nc(CN3CC(n4nc(C)cc4C)C3)no2)cc1`, the Percent Effect is reported as 14.5%. In the case of `CCC(C(=O)NCc1ccncc1)N(c1cccc(C)c1)S(C)(=O)=O` (stereo not given), the Percent Effect is reported as 7.32%. `Cc1cc(C)n(C2CN(Cc3noc(-c4ccccc4)n3)C2)n1` was tested, and the Percent Effect was 14.3%. In the case of `CC(O)CNCc1ccc(OCc2ccc3c(c2)OCCO3)cc1` (stereo not given), the Percent Effect is reported as 61.5% and 58.6% and 62.4%. For `Cc1cc(CNC(=O)N2CCN(c3ccccc3)CC2)no1`, the Percent Effect was 10.6%. `O=c1[nH]c2c(c(=O)n1C1CCCCC1)CCC2NCCc1ccccc1` (stereo not given) gave a Percent Effect of 2.22%. With `O=C(c1ccc(C2CCCO2)s1)N1Cc2ccccc2C1` (stereo not given) the Percent Effect was 55.5% and 35.5% and 40.2%.
